Bioassay records from PubChem BioAssay.
BAZ2B inh – inhibitors of human BAZ2B bromodomain | Potency, µM (series often up to 114 µM), without a hit: at the highest dose activity change, negative = inhibition, actives largely listed as inhibitors | 360,000 tested, 4.4% active | Q9UIF8 | AlphaScreen BAZ2B-H3K14Ac peptide displacement | AID 504333; further: on the % scale 0 is the no-effect control and ±100 the full control effect; nearly all actives have a fitted effect of over 60% in size
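AlphaScreen displacement: compounds (up to 110uM) incubated 30 min at room temperature with a preformed 50 nM BAZ2B/50 nM biotinylated H3K14Ac peptide complex in PBS pH 7.4 with Tween-20. Donor and acceptor beads at 10 ug/mL final added, 20 min light-protected before reading.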
Sfp inh – inhibitors of Bacillus subtilis Sfp phosphopantetheinyl transferase. Q9F4F7. Biochemical Sfp PPTase activity, qHTS. Potency, µM, without a hit: largest response in the series, negative = inhibition, most hits filed as inhibitors. 310,000 tested, 3.5% active;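 further: the enzyme is Sfp with the accession as filed and its product quenches rhodamine fluorescence; 0% = enzyme reaction without inhibitor and -100% = no enzyme wells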
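Buffer: 50 mM Hepes-Na pH 7.6, 10 mM MgCl2, 0.01% Nonidet P-40, 0.01% BSA. Enzyme 15 nM, pre-exposed to compound 15 min; substrates then added and fluorescence change tracked over 30 min.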
JMJD2A Tudor – blocks the human JMJD2A Tudor domain | AlphaScreen JMJD2A-Tudor / H3K4me3 peptide binding | 390,000 tested, 4.4% active | O75164 | Potency, µM (series often up to 114 µM), without a hit: at the top dose activity change, negative = inhibition, most hits filed as inhibitors; further: on the % scale 0 is the no-effect control and ±100 the full control effect; nearly all actives have a fitted effect of over 50% in size
G9a inh – inhibitors of human histone lysine methyltransferase G9a. Q96KQ7. G9a H3K9 monomethylation, AlphaScreen, 2 h. Potency, µM (series often up to 102 µM), for the others: at the top dose activity, negative = inhibition, actives largely listed as inhibitors. 350,000 tested, 8.8% active; further: on the % scale 0 is the no-effect control and ±100 the full control effect; nearly all actives have a fitted effect of over 75% in size
Target sequence (Q96KQ7 913-1193 limits assumed): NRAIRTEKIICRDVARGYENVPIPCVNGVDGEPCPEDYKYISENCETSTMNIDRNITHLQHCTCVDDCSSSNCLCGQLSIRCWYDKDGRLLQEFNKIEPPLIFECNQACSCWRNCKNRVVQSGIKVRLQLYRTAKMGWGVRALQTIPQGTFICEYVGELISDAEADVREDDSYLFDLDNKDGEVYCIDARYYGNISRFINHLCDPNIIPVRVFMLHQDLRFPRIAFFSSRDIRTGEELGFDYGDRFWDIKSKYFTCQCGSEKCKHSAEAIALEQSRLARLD
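Compounds were preincubated with 20 nM G9a for 15 min, after which biotinylated H3K9 peptide (500 nM) and SAM (20 uM) started a 2 h room-temperature reaction. Monomethylated product was quantified by antibody-based AlphaScreen chemiluminescence.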
HP1b binding inh – blocks HP1-beta chromodomain binding to methylated histone tails; AlphaScreen HP1-beta / biotin-H3K9me3 peptide binding; Potency, µM (titrated, usually from 114 µM), for the others: top-dose activity change, negative = inhibition, actives largely listed as inhibitors; 390,000 tested, 0.56% active; AID 540317; further: nearly all actives have a fitted effect of over 70% in size
Target sequence (P83916 whole entry, looked up): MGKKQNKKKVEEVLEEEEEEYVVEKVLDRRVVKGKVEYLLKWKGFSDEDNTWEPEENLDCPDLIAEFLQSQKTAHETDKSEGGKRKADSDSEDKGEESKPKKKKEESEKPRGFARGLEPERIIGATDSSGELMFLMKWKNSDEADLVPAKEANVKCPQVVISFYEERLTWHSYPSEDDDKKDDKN
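AlphaScreen: HP1-beta (50 nM) preformed 30 min with biotin-H3(1-18)K9me3 peptide (50 nM) in PBS pH 7.4, 0.01% Tween-20. Compound added for 30 min at RT, then streptavidin donor/nickel chelate acceptor beads (10 ug/mL) for 30 min.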
12-LOX inh – inhibitors of human 12S-lipoxygenase ALOX12; P18054; purified 12hLO, xylenol orange hydroperoxide absorbance; Potency, µM (titrated, usually from 108 µM), for the others: top-dose activity change, negative = inhibition, usual class: inhibitors; 580,000 tested, 1.1% active; further: on the % scale 0 is the no-effect control and ±100 the full control effect
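Purified human 12hLO (150 nM final) in 25 mM Hepes, 0.01% Triton X-100, pH 7.0 was preincubated 15 min at room temperature with compound. Then 40 uM arachidonic acid was added, 30 min. Hydroperoxide was read by Fe-XO absorbance ratio 573/405 nm.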
Starred values were filed as active, the others as inactive; ? = inconclusive; / = not tested or not shown; ! = not active in a repeat; [ ] = another dose, or the depositor's remark. Sampled rows, rich in hits. Any-hit rate of the full collection: about 8.7%. The call rests on the fitted dose curve; in most records, active means well fitted curve in the direction sought with a large enough effect; inconclusive means small, poorly fitted or top-dose-only effect, or another doubt; inactive means no such curve, though single readings can be large; an effect the other way counts as inactive or inconclusive. Potency means the concentration at half of the fitted maximal effect.

SMILES	BAZ2B inh	Sfp inh	JMJD2A Tudor	G9a inh	HP1b binding inh	12-LOX inh
CCCCOC(=O)CSC1=C(C#N)C(c2ccccc2OC)C(C#N)C(=O)N1 (stereo unspecified)	?	-14.8%	?	-7.7%[0.501 µM]	23.4%	12.7%
Cc1cccc(OCCSc2nc3ccccc3n2CC(=O)N2CCOCC2)c1C	?	/	-26.2%	10µM*	-12.7%	-16.0%
Nc1nc(SCC(=O)Nc2cccc(Oc3ccccc3)c2)n[nH]1	-30.0%	-3.6%	-20.0%	15.8µM*	11.8%	-9.3%
CCCCn1c(N)c(N(CC)C(=O)CSCc2ccc(C)cc2)c(=O)[nH]c1=O	1.9%	6.2%	7.8%	/	30.0%	?
Cc1ccc(C(=O)CSc2ccc(-c3ccncc3)nn2)cc1	?	-37.1%	-4.5%	39.8µM*	11.6%	1.2%
Cc1ccnc(NC(c2ccccc2)c2ccc3cccnc3c2O)c1 (stereo unspecified)	/	/	14.1µM*	/	-20.9%[57 µM]	?
CCOC(=O)c1c(C)nc2ccccc2c1-c1ccccc1	22.3%	79.4µM*	27.8%	-0.3%[59 µM]	96.1%	4.9%
Cc1cc(C)n2nc(CC(=O)NNC(=O)c3ccccc3Cl)nc2n1	13.6%	3.2%	4.8%	7.08µM*	55.1%	12.9%
CCCCc1n[nH]c(=S)n1Cc1ccc(C)cc1	-23.1%	-5.0%	14.1µM*	1.78µM*	-8.2%	?
CC(C)Cn1c(N)c(C(=O)COC(=O)c2cc(-c3ccco3)nc3ccccc23)c(=O)n(C)c1=O	79.4µM*	20µM*!	39.8µM*	?	?	?
Cn1c(=O)c2c(nc(Br)n2C/C=N/NC(N)=S)n(C)c1=O	-5.4%	50.1µM*	-10.7%	/	36.9%	-55.9%
CC1(C)CN=C(SCc2ccc(C(C)(C)C)cc2)NC1	/	/	/	/	/	-10.2%
CC1CCc2[nH]c3ccc(C(=O)N(C)CC(=O)Nc4ccccc4C(F)(F)F)cc3c2C1 (stereo unspecified)	50.1µM*	/	50.1µM*	16.6%[2.33 µM]	-27.8%	2.7%
Cc1cc(NC(=O)CSc2nnc(-c3ccccc3)n2Cc2ccco2)no1	14.0%	-17.0%	-5.6%	7.8%[59 µM]	40.0%	3.8%
O=C1CC(c2ccccc2)N(C(=O)CCc2ccccc2)CCCCCCN1 (stereo unspecified)	/	/	/	/	/	0.1%
CCCCn1c(N)c(N(CCOC)C(=O)CSCc2ccc(C)cc2)c(=O)[nH]c1=O	6.5%	/	-11.0%	44.7µM*	46.0%	?
COC(=O)c1c(C)oc2ccc(OS(C)(=O)=O)cc12	/	/	/	/	/	-24.1%
COc1cc(Cl)ccc1-c1cccc(COc2cnc3c(ccn3CC(=O)O)c2)c1	/	/	/	/	/	63.1µM*
CCc1nnsc1C(=O)N(C)Cc1ccc(F)cc1F	/	/	/	/	/	42.0%
C(=C\c1ccccc1)/C1=NO[C@@H]2[C@H]3CC[C@H](C3)[C@H]12	/	/	/	/	/	-3.5%
O=C(NC(=S)NNC(=O)c1ccco1)c1ccc(Br)cc1	-3.0%[57.1 µM]	-6.7%	1.9%	22.4µM*	6.3%	28.2µM*
O=C(NCC12CC3CC(CC(C3)C1)C2)c1cc([N+](=O)[O-])ccc1Cl	/	/	/	/	/	-17.7%
Nc1nccnc1C(=O)NCc1ccncc1	/	/	/	/	/	-19.9%
O=C(O)c1ccc(/C=C/c2ccc3ccccc3n2)cc1	/	/	/	/	/	37.7%
CC(=O)C1=C(O)C(=O)N(CCc2c[nH]c3ccccc23)C1c1cccc(O)c1 (stereo unspecified)	?	-4.2%	79.4µM*	?	-4.8%	?
COC(=O)C(C)Oc1ccc2c(=O)c(-c3ccccc3OC)c(C(F)(F)F)oc2c1 (stereo unspecified)	/	/	/	/	/	-34.4%
